# Source: PubChem BioAssay
# KB-3-1 cytotox: KB-3-1 parental cell cytotoxicity; KB-3-1 viability, CellTiter-Glo ATP luminescence, 72 h; Potency, µM (top dose mostly 46.1 µM), actives largely listed as cytotoxic; 400,000 tested, 1.4% active; note: nearly all actives have a fitted effect of over 60% in size
#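 Cytotoxicity in the drug-sensitive parental line KB-3-1 was scored as loss of CellTiter-Glo luminescence following 72 h incubation with compound. Values come from curve fitting of normalized concentration-response data.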
# SW480 rereplic: induces DNA re-replication in SW480 colon adenocarcinoma cells; SW480 DNA re-replication, Hoechst DNA content imaging, 48 h; AID 624297; 340,000 tested, 1.8% active; Potency, µM (top dose mostly 46.1 µM), most hits filed as activators; note: nearly all actives have a fitted effect of over 55% in size
#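 SW480 cells exposed to compounds for 48 hr at 37 C, 5% CO2, then Hoechst-stained 40 min. Nuclear DNA content imaged by fluorescence scanning (405 nm excitation, 500-530 nm emission); re-replication scored as increased high-intensity nuclei.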
# KB-V1 cytotox: KB-V1 MDR subline cytotoxicity | KB-V1 MDR cells viability, CellTiter-Glo, 72 h | Potency, µM (series often up to 46.1 µM), usual class: cytotoxic | 400,000 tested, 3.4% active; note: nearly all actives have a fitted effect of over 60% in size
#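 KB-V1 cells (P-gp-expressing MDR subline of KB-3-1) in phenol-red-free DMEM with 10% FBS were exposed to library compounds over a concentration series for 72 h at 37 degrees C. Viability read by CellTiter-Glo luminescence; concentration-effect curves fitted after normalization.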
# MCF10A rerep: induces DNA re-replication in MCF 10a normal breast cells; MCF 10A DNA re-replication, Hoechst nuclear intensity, 48 h; Potency, µM (doses to about 46.1 µM), hits mostly activators; 350,000 tested, 2.9% active; AID 624296; note: nearly all actives have a fitted effect of over 50% in size
# PINK1 expr mod: PINK1 expression modulation; PINK1 immunofluorescence, high-content cytometry, 24 h; Potency, µM (highest dose often 76.6 µM), actives largely listed as activators; 410,000 tested, 0.2% active; active = well fitted activation curve with a large enough effect; inconclusive = small, poorly fitted or top-dose-only effect; cell line not stated here; note: nearly all actives have a fitted effect of over 65% in size
#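 Stable cell line, 250 cells/well, 12 h attachment; compounds pinned at 5 concentrations, 24 h; CCCP control. Fixed with nuclear dye, primary antibodies 12 h at 10 degrees C, secondary plus cell stain; laser-scanning cytometer read.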
# A number is an active result; i = inactive; ? = inconclusive; nt = no result shown; ! = repeats disagree. An excerpt weighted towards active compounds, which were near 6.7% of everything screened. Unless noted, calls come from the whole dose curve; as a rule, active = well fitted curve in the direction sought with a large enough effect; inconclusive = small, poorly fitted or top-dose-only effect, or another doubt; inactive = no such curve, though single readings can be large; an effect the other way counts as inactive or inconclusive.
SMILES,KB-3-1 cytotox,SW480 rereplic,KB-V1 cytotox,MCF10A rerep,PINK1 expr mod
COCCCNC(=O)c1c(NC(=O)c2ccccc2Cl)n(Cc2ccccc2)c2nc3ccccc3nc12,i,10.3µM,2.59µM,?,i
COc1cccc(NP(=O)(Oc2ccccc2)Oc2ccccc2)c1,5.8µM,16.4µM,i,3.26µM,i
N#C/C(=C(/O)c1ccc(S(=O)(=O)N(CCCl)CCCl)cc1)c1nc2ccccc2[nH]1,i,?,i,10µM,i
CC1(C)CC(=O)C2=C(C1)OC(N)=C([N+](=O)[O-])C2c1ccc(C#N)s1 (stereo unspecified),?,?,i,i,i
CCOC(=O)[C@]12Cc3cc(OC)ccc3[C@H]1N(C1CCCCC1)C(=O)c1ccccc12,3.26µM,nt,2.31µM,nt,i
CC[C@]1(c2cccc(O)c2)CCCCN(C)C1,nt,i,nt,i,nt
CC1(C)N([O])C(c2ccc(C(=O)O)cc2)=[N+]([O-])C1(C)C,?,nt,?,nt,i
CN(C)CCNC(=O)C(=O)NCC1OCCCN1S(=O)(=O)c1cccs1 (stereo unspecified),?,?,i,i,i
Clc1ccc(Cl)cc1,nt,i,nt,i,i
CCCCC(CC)COP(=O)(OCC(CC)CCCC)OCC(CC)CCCC (stereo unspecified),?,?,?,i,i
CCOC(=O)[C@]12Cc3cc(Cl)ccc3[C@H]1N(C1CCCCC1)C(=O)c1ccccc12,1.64µM,nt,?,nt,i
CCC(C)c1ccc(N2C(=O)NC(=O)/C(=C/c3cccn3CCOc3ccc(C)cc3)C2=O)cc1 (stereo unspecified),i,i,i,20.6µM,i
O=C(Oc1ccccc1)N1CCC[C@@]2(CCN(Cc3ccccc3)C2)C1,nt,nt,nt,nt,i
O=C(Oc1ccc2cc(Br)ccc2c1)N1CCCCCC1,nt,i,nt,?,nt
Fc1ccccc1CNC1CN2CCC1CC2 (stereo unspecified),i,i,i,?,i
CCN(CC)C1=NC(=[N+](CC)CC)c2ccccc21,10.3µM,?,i,?,i
CCCCn1nnnc1C(c1cccc2ccccc12)N1CCC2(CC1)C(=O)NCN2c1ccccc1 (stereo unspecified),?,nt,21µM,nt,i
Cc1cc2c(C(C)C)c(O)c(O)c(C=O)c2c(O)c1-c1c(C)cc2c(C(C)C)c(O)c(O)c(C=O)c2c1O,1.46µM,13µM!,?,?,?
Oc1cc[c]([Hg][Cl])cc1,nt,?,nt,1.06µM,nt
CCCCn1c(N)c(C(=O)NCCN2CCOCC2)c2nc3ccccc3nc21,i,18.4µM,i,20.6µM,i
NCCc1ccc(OCc2ccccc2)c(OCc2ccccc2)c1,?,?,23.1µM,?,i
CC(=O)O[C@H]1CCC2C3CCC4=CC(=O)CCC4=C3C=C[C@@]21C (stereo partly specified),?,i,8.2µM,i,i
Brc1nc(-c2ccccc2)nc(-c2ccccc2)c1Br,i,i,?,?,i
Nc1ccc2nonc2c1[N+](=O)[O-],i,i,i,i,i
Ic1ccccc1CN[C@@H]1C2CCN(CC2)[C@@H]1C(c1ccccc1)c1ccccc1,?,i,16µM,?,i
SMILES,KB-3-1 cytotox,SW480 rereplic,KB-V1 cytotox,MCF10A rerep,PINK1 expr mod
COc1cc2c(cc1O)C[C@H]1c3c(cc(O)c(OC)c3-2)CCN1C,i,i,i,?,i
O=[N+]([O-])OC1CO[C@H]2C(O[N+](=O)[O-])COC12 (stereo partly specified),nt,i,nt,i,nt
N#CC1(N2CCCCC2)CCCCC1,nt,i,nt,i,nt
c1ccc(-c2[nH]c(-c3ccccc3)[n+](CC3CO3)c2-c2ccccc2)cc1 (stereo unspecified),?,nt,?,13µM,i
COc1cc2c3cc1Oc1cc(ccc1O)C[C@@H]1c4c(cc(OC)c(O)c4Oc4ccc(cc4)C[C@H]3N(C)CC2)CCN1C,i,10.3µM,?,18.4µM!,i
Cc1cccc(N2C(=O)NC(=O)/C(=C\c3cc(C)n(-c4sc5c(c4C#N)CCCC5)c3C)C2=O)c1C,i,i,?,20.6µM,i
Oc1ccc(-c2cccnc2)cc1CNC1CN2CCC1CC2 (stereo unspecified),nt,nt,nt,nt,i
CC(C)C[C@H]1C(=O)N2CCCC2[C@]2(O)O[C@](NC(=O)[C@@H]3C=C4c5cccc6[nH]c(Br)c(c56)C[C@H]4N(C)C3)(C(C)C)C(=O)N12 (stereo partly specified),nt,i,nt,i,nt
CN1CCCC2(CCN(C(=O)c3ccco3)CC2)C1,nt,nt,nt,nt,i
CCCCCCn1c(=O)c(C(=O)Nc2nc(CC(=O)OCC)cs2)c(O)c2ccccc21,?,i,2.06µM,?,i
CC(C)C(=O)Nc1ccc([N+](=O)[O-])c(C(F)(F)F)c1,i,i,?,i,i
CN1CCN(c2ncc3ncc(=O)n(C)c3n2)CC1,nt,nt,nt,nt,i
COc1cc2c(cc1OC)[C@@H]1C(=O)c3ccc4c(c3OC1CO2)CC(C(C)C)O4 (stereo partly specified),nt,nt,nt,nt,i
O=c1c2ccccc2nc(/C=C\c2cccc(Br)c2)n1-c1ccc(O)cc1,nt,nt,nt,nt,i
O=c1oc2ccccc2c(O)c1C(c1ccccn1)c1c(O)c2ccccc2oc1=O,i,i,i,i,i
COCCNC(=O)c1c(N)n(Cc2ccco2)c2nc3ccccc3nc12,i,i,i,i,i
Cc1ccc(OP(=O)(NCc2ccccc2)Oc2ccc(C)cc2)cc1,?,?,15µM,?,i
COc1ccc(S(=O)(=O)N(C)C[C@H]2Oc3c(NC(=O)NC4CCCCC4)cccc3C(=O)N([C@H](C)CO)C[C@@H]2C)cc1,i,?,i,i,i
COc1cc(C2c3cc4c(cc3CC3COC(=O)C32)OCO4)cc(OC)c1O (stereo unspecified),i,0.16µM,?,?,i
CCC1C(c2cc(OC)c(OC)c(OC)c2)c2cc3c(cc2OC1N1CCCC1)OCO3 (stereo unspecified),4.1µM,8.2µM,5.2µM,4.1µM,i
CCOc1cc(-c2nc3c(C)cccn3c2NCC2CCCO2)ccc1O (stereo unspecified),i,i,5.2µM,i,i
CC(C)Nc1ccc(Nc2ccccc2)cc1,18.4µM,23.7µM,i,?,i
COc1cccc(NP(=O)(Oc2ccccc2Cl)Oc2ccccc2Cl)c1,i,i,?,?,i
COc1ccc(CCNC(=O)c2c(N)n(CCN3CCOCC3)c3nc4ccccc4nc23)cc1,?,16.4µM,?,?,i
O=C(OCCCCN1C(=O)c2ccccc2C1=O)c1ccc(Br)o1,i,i,i,i,?
SMILES,KB-3-1 cytotox,SW480 rereplic,KB-V1 cytotox,MCF10A rerep,PINK1 expr mod
COc1ccc2[nH]cc(CCN(C)C)c2c1,i,i,i,i,i
COc1cc2c(cc1OC)[C@@H]1C(=O)c3ccc(OC)c(CC=C(C)C)c3OC1CO2 (stereo partly specified),nt,nt,nt,nt,20µM
O=C(CF)N(O)c1ccc(C=Cc2ccccc2)cc1,i,10µM,i,6.5µM,i
C[N+]1([O-])[C@@H]2CC[C@H]1CC(OC(=O)[C@@H](CO)c1ccccc1)C2 (stereo partly specified),nt,i,nt,i,nt
COC(=O)C1=C(c2cc3ccccc3s2)C[C@@H]2CC[C@H]1N2C(=O)NCC1CC1,i,i,i,i,i
COc1cc2c3c(c1OC)Oc1ccc(cc1)C[C@H]1c4c(cc(OC)c(OC)c4Oc4ccc(cc4)C[C@@H]3N(C)CC2)CCN1C,i,2.59µM,i,?,i
